Test results taken from PubChem BioAssay (EPA / NIEHS).
“And” between values parts separate entries of the source, which are not always exact repeats. Identical values can stand only once. A structure can be active in one record and inactive in another. The source made the active and inactive calls. How the source made its calls: active means hit-call score of the fitted dose curve at least 0.9, where 1 is the maximum; inactive means score below 0.9.

How the values were obtained:
[1] = read-out: Intercellular Adhesion Molecule 1 (ICAM1), ICAM1 (gene 3383); assay: BSK_hDFCGF_ICAM1: BioMAP Diversity Plus: hDFCGF Assay for Intercellular Adhesion Molecule 1 (ICAM1) Biomarker Activity (AID 2284287); details: primary human foreskin fibroblasts
Procedure, shortened: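 ICAM-1 ELISA readout 24 h after dosing, DMSO as baseline, in human dermal foreskin fibroblast cultures. Cytotoxicity checked in parallel wells by SRB staining (0.1% SRB, 10% TCA fixation, 560 nm).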

[2] = read-out: TIMP metallopeptidase inhibitor 2 (TIMP2), TIMP2 (gene 7077); assay: BSK_hDFCGF_TIMP2: BioMAP Diversity Plus: hDFCGF Assay for TIMP metallopeptidase inhibitor 2 (TIMP2) Biomarker Activity (AID 2284289); details: primary human foreskin fibroblasts
Procedure, shortened: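 Primary human foreskin fibroblasts in the hDFCGF system, dosed for 24 h; TIMP-2 level measured by ELISA, fitted in the positive direction against DMSO; cytotoxicity checked in parallel by sulforhodamine B total protein staining.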

[3] = read-out: Thrombomodulin, THBD (gene 7056); assay: BSK_LPS_Thrombomodulin: BioMAP Diversity Plus: LPS Assay for Thrombomodulin Biomarker Activity (AID 2284296); details: primary human HUVEC with PBMC
Procedure, shortened: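 Thrombomodulin on the surface of LPS-activated endothelial/PBMC co-cultures was quantified by ELISA at 24 hours post-dosing, with DMSO as baseline. Parallel SRB total-protein staining flagged overt cytotoxicity.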

CD69, CD69 (gene 969) = assay: BSK_LPS_CD69: BioMAP Diversity Plus: LPS Assay for CD69 Biomarker Activity (AID 2284303); details: primary human HUVEC with PBMC
Protocol: BSK_LPS is a cell-based, multiplexed-readout assay that uses umbilical vein endothelium and peripheral blood mononuclear cells, a human vascular primary cell co-culture, with measurements taken at 24 hours after chemical dosing in a 96-well plate.BSK_LPS_CD69 is an assay component measured in the BSK_LPS assay. It measures CD69 antibody related to regulation of gene expression using ELISA technology.Data from the assay component BSK_LPS_CD69 was analyzed at the endpoint, BSK_LPS_CD69, in the positive analysis fitting direction relative to DMSO as the negative control and baseline of activity. Using a type of binding reporter, gain or loss-of-signal activity can be used to understand protein changes. To generalize the intended target to other relatable targets, this assay endpoint is annotated to the 'cytokine' intended target family, where the subfamily is 'inflammatory factor'.
The levels of cell surface (or secreted, indicated by the prefix "s") biomarker endpoints were measured by ELISA. Overt cytotoxicity to cells in confluent adherent cultures (all systems other than the BT system) was assessed by measuring total protein levels using sulforhodamine B (SRB) staining in parallel cultures at the time of biomarker measurements, indicated as SRB endpoints. For proliferation assays for adherent cell types, individual cell types are cultured at sub-confluence and relative cell numbers quantified by SRB staining at time points optimized for each system (48 h: 3C and CASM3C systems; 72 h: BT and HDF3CGF systems; 96 h: SAg system). SRB was performed by staining cells with 0.1% SRB after fixation with 10% TCA and reading wells at 560 nm.Viability and proliferation of PBMC (T cells) was quantified by Alamar Blue reduction for the SAg and BT systems. For PBMC viability (referred to as PBMC Cytotoxicity within the assay endpoint names), cells were plated (75,000/well in a 96-well plate) and then chemical samples added for 1 h before addition of activators, SEB and TSST-1 (20 ng/mL final concentration each). Cells were incubated for 90 h. Then, Alamar Blue (20 uL/well) (Invitrogen, Cat DAL1100) was added for 6 h, and the plates were read with a fluorescence microplate reader at 546/580 nm (excitation/emission). For PBMC proliferation, cells were plated and activated as above but incubated for only 16 h prior to addition of Alamar Blue. Plates were read after 6 h.

[4] = IUF_NPC2c_oligodendrocyte_migration_120hr: Leibniz Research Institute for Environmental Medicine (IUF) 120-hour Neural Progenitor Cell Migration Assay for Oligodendrocyte Migration (NPC2c) (AID 2284297);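 further: O4-positive oligodendrocyte migration distance divided by radial glia migration distance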
Procedure, shortened: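 hNPC spheres (GW 16-19 cortex), PDL/laminin, DMEM/F12 3:1 + 1% N2, 37C. Dosing day 0–5, half feed day 3, DMSO ≤0.1%. Fixed 120 h; O4 ICC + Hoechst, HCI. Readout: mean oligodendrocyte distance from sphere edge / radial glia distance.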

[5] = IUF_NPC2a_radial_glia_migration_120hr: Leibniz Research Institute for Environmental Medicine (IUF) 120-hour Neural Progenitor Cell Migration Assay for Radial Glia Migration (NPC2a) (AID 2284298)
Procedure, shortened: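 Hoechst-stained nuclei imaged at 120 h; algorithm maps sphere core by densest nuclei, sets migration edge at density threshold, gives radial glia migration distance (um) per well vs DMSO. hNPC spheres (0.3 mm), PDL/laminin, DMEM/F12 3:1 + 1% N2.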

[6] = IUF_NPC2a_radial_glia_migration_72hr: Leibniz Research Institute for Environmental Medicine (IUF) 72-hour Neural Progenitor Cell Migration Assay for Radial Glia Migration (NPC2a) (AID 2284299)
Procedure, shortened: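 Radial glia migration (µm, sphere core edge to migration front, four directions averaged) from brightfield images at 72 h; hNPC spheres differentiating on PDL/laminin in N2 medium, compound exposure at 7 concentrations from plating.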

[7] = IUF_NPC2b_neuronal_migration_120hr: Leibniz Research Institute for Environmental Medicine (IUF) 120-hour Neural Progenitor Cell Migration Assay for Neuron Migration (NPC2b) (AID 2284300)
Procedure, shortened: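 hNPC spheres, PDL/laminin, DMEM:F12 3:1 + 1% N2, 37C/5% CO2; 7 concentrations + solvent control (DMSO ≤0.1%), 5 d exposure, half-feed day 3. Fix 120 h, TUBB3 ICC, HCI: mean neuron migration distance ÷ glia distance.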

[8] = IUF_NPC3_neuronal_differentiation_120hr: Leibniz Research Institute for Environmental Medicine (IUF) 120-hour Neuronal Differentiation Assay (NPC3) (AID 2284301)
Procedure, shortened: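 Neuronal differentiation of primary human neural progenitors measured by high-content imaging: percent TUBB3+ of Hoechst+ nuclei within migrated area at 120 h, seven-point serial dilution plus solvent control, gain or loss relative to DMSO.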

[9] = IUF_NPC4_neurite_length_120hr: Leibniz Research Institute for Environmental Medicine (IUF) 120-hour Neuronal Morphology Assay for Neurite Length (NPC4) (AID 2284302)
Procedure, shortened: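 Neurons from differentiating human fetal neural progenitor spheres are scored for average neurite length after five days of compound exposure. Fitting uses DMSO as negative control.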

Measured: AC50

CCOC(=O)c1ccccc1C(=C1C=C(Br)C(=O)C(Br)=C1)c1cc(Br)c(O)c(Br)c1
active: [1] 4.29 µM and 4.91 µM | [2] 3.49 µM and 3.46 µM | [3] 10.3 µM | CD69, CD69 (gene 969) 8.66 µM and 7.45 µM
inactive: [3]

CO[Si](OC)(OC)c1ccccc1
inactive: [1] | [2] | [3] | CD69, CD69 (gene 969)

CCCCC(CC)COCC1CO1 (centres undefined)
inactive: [1] | [2] | [3] | CD69, CD69 (gene 969)

C=C[Si](OC(C)=O)(OC(C)=O)OC(C)=O
inactive: [1] | [2] | [3] | CD69, CD69 (gene 969)

Nc1ncn([C@@H]2O[C@H](CO)[C@@H](O)[C@H]2O)c(=O)n1
inactive: [4] | [5] | [6] | [7] | [8] | [9]

Nc1ccc(N)c(Cl)c1
active: [2] 28.1 µM and 28.9 µM | CD69, CD69 (gene 969) 4.71 µM and 1.81 µM
inactive: [1] | [3]

CCO[Si](C)(OCC)OCC
inactive: [1] | [2] | [3] | CD69, CD69 (gene 969)

CN1C(=O)N(C)C(O)C1O (centres undefined)
inactive: [1] | [2] | [3] | CD69, CD69 (gene 969)

O=C1CCCN1CCO
inactive: [1] | [2] | [3] | CD69, CD69 (gene 969)

CC1(C)S[C@@H]2[C@H](NC(=O)COc3ccccc3)C(=O)N2[C@H]1C(=O)O
inactive: [4] | [5] | [6] | [7] | [8] | [9]

O=C(c1ccc(O)cc1)c1ccc(O)cc1O
inactive: [1] | [2] | [3] | CD69, CD69 (gene 969)
